Compounds without any hit were thinned out: in the full panel of roughly 79,000, 15% have a hit. Activity calls are given as the source filed them. Rule as the data show it: active = growth inhibition above about 70%; inactive = the rest.
Assay: NCI Yeast Anticancer Drug Screen. Data for the rad50 strain (AID 155);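 also: 0% = growth of vehicle-only cultures of the same strain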
Details: S. cerevisiae rad50 strain growth inhibition; at 50.0 µM; active compounds read high
In short: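 Compounds were tested on a yeast strain with an engineered DNA damage repair alteration; the reported value is growth inhibition normalised to vehicle treatment.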

Structure (SMILES) | growth inhibition
COc1cc2c(cc1OC)C(=O)C(C1CCCCC1)NC2 (configuration not stated) | 20.7% (inactive)
COc1cc2c(cc1OC)C1C(=O)c3c(O)cc4c(c3OC1CO2)C=CC(C)(C)O4 (configuration not stated) | 49.8% (inactive)
Fc1ccccc1-c1nc2ccccc2s1 | 45% (inactive)
CCOc1ccc(NC(=S)NC=C(C(N)=O)C(N)=O)cc1 | -47.3% (inactive)
O=c1oc2ccccc2c(O)c1C(c1cccc(C(c2c(O)c3ccccc3oc2=O)c2c(O)c3ccccc3oc2=O)c1)c1c(O)c2ccccc2oc1=O | 26.6% (inactive)
CCC(=O)Oc1cccc2ccccc12 | -14.4% (inactive)
Cc1cc(C)nc(NS(=O)(=O)c2ccc(NC(=O)C(Cl)(Cl)Cl)cc2)n1 | -34% (inactive)
OCC[N+]12CCCN1CCC2 | -15.4% (inactive)
COc1ccc(/C=C/C(=O)N(C)C)cc1 | 3.1% (inactive)
CCOC(=O)C(/C=N/C(=S)Nc1c(C)cccc1C)=C(/O)c1ccccc1 | -50.3% (inactive)
CC(C)(C)NC(=O)c1cccc(C(=O)NC(C)(C)C)n1 | 3.3% (inactive)
O=c1nc(OCCO)c([N+](=O)[O-])c(C(Cl)(Cl)Cl)[nH]1 | 61.4% (inactive)
Cc1ccc2c(c1-c1ccccc1)C(=O)OC2 | -5.4% (inactive)
Cc1sc2nc3n(c(=O)c2c1C)N=C(c1ccc([N+](=O)[O-])cc1)CS3 | 9.15% (inactive)
Cn1cc(-c2ccccc2)cc1-c1ccccc1 | -11.4% (inactive)
CCCCCCC1OCC(C)([N+](=O)[O-])CO1 (configuration not stated) | 13.9% (inactive)
CN1Cc2ccccc2[C@H]2C(c3ccccc3)=NN(c3ccccc3)[C@H]21 | 39.6% (inactive)

From PubChem BioAssay (NCI)
